From PubChem BioAssay (Tox21)
Records with an inconclusive call do not appear. The source made the active and inactive calls. Unless noted, the call rests on the fitted dose curve; in most records, active means well fitted curve in the direction sought with a large enough effect in the repeat runs; inconclusive means weak or mixed curves; inactive means no such curve, though single readings can be large; an effect the other way counts as inactive or inconclusive.

Legend:
[1] = qHTS assay to identify small molecule antagonists of the estrogen related receptor (ERR) signaling pathway from Tox21 library - cell viability counter screen (AID 1224834); further: nearly all actives have a fitted effect of over 30% in size; further: potency means the concentration at half of the fitted maximal effect
Procedure, shortened: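 ERR reporter cells were plated 6 h before compound addition, then exposed to test compounds in DMSO for 17.5 h at 37 C. Viability was read as CellTiter-Fluor fluorescence after a 30-minute incubation at 37 C.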

[2] = target: Luciferin 4-monooxygenase (Photinus pyralis) (UniProt P08659); assay: qHTS assay to identify small molecule inhibitors of firefly luciferase (AID 1224835); further: nearly all actives have a fitted effect of over 25% in size; further: potency means the concentration at half of the fitted maximal effect
Procedure, shortened: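 Biochemical qHTS: compounds run as interplate titrations against purified firefly enzyme, with D-luciferin and ATP each at its KM concentration. Light output recorded by CCD imaging.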

[3] = qHTS assay to identify small molecule agonists of the constitutive androstane receptor (CAR) signaling pathway - cell viability counter screen (AID 1224836); further: nearly all actives have a fitted effect of over 45% in size; further: potency means the concentration at half of the fitted maximal effect
Procedure, shortened: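 23 h treatment, 37 C, 5% CO2. Cell line: HepG2 stably expressing hCAR with a CYP2B6-2.2kb construct. Co-treatment: PK11195, 0.75 uM final. Read-out: CellTiter-Fluor fluorescence intensity.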

[4] = qHTS assay to identify small molecule antagonists of the constitutive androstane receptor (CAR) signaling pathway - cell viability counter screen (AID 1224837); further: nearly all actives have a fitted effect of over 45% in size; further: potency means the concentration at half of the fitted maximal effect
Procedure, shortened: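 HepG2 cells stably expressing hCAR and a CYP2B6-2.2kb reporter were plated and pre-incubated 4 hr at 37 C/5% CO2, then given compounds at 15 concentrations plus 50 nM CITCO (final). After 23 hr, viability was read by CellTiter-Fluor fluorescence.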

[5] = target: Nuclear receptor subfamily 1 group I member 3 (Homo sapiens) (UniProt Q14994); assay: qHTS assay to identify small molecule antagonists of the constitutive androstane receptor (CAR) signaling pathway (AID 1224838); further: nearly all actives have a fitted effect of over 40% in size
Procedure, shortened: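 HepG2 cells stably co-transfected with hCAR and a CYP2B6-2.2kb luciferase reporter were seeded 4 h before compound addition at 15 concentrations. Cells were stimulated with 50 nM CITCO (final) for 24 h at 37 C; luciferase luminescence was then read.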

[6] = qHTS assay to identify small molecule agonists of the hypoxia (HIF-1) signaling pathway - cell viability counter screen (AID 1224844; calls by dose curve; further: nearly all actives have a fitted effect of over 50% in size)
Procedure, shortened: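 HRE-bla ME-180 cells in medium with 0.5% dialyzed FBS were preincubated 5 hrs at 37C, exposed to compounds for 17 hrs, then viability was read as CellTiter-Glo luminescence after 30 min at room temperature, in the reporter wells.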

[7] = qHTS assay to identify small molecule agonists of H2AX (AID 1224845; active means well fitted activation curve with a large enough effect in the signal ratio in the repeat runs, not every such curve was filed as active; the % refers to the signal ratio)
Procedure, shortened: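 Wild-type CHO-K1 cells, plated overnight, exposed 3hr at 37C to 15 concentrations (0.76% DMSO final). Lysed, then HTRF anti-pH2AX (S139) cryptate and anti-H2AX-d2 antibodies, 24 hr room temperature; 665/620 nm emission read.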

[8] = qHTS assay to identify small molecule agonists of the hypoxia (HIF-1) signaling pathway (AID 1224846; active means well fitted activation curve with a large enough effect in the signal ratio in the repeat runs, not every such curve was filed as active; the % refers to the signal ratio)
Procedure, shortened: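 HRE-bla ME-180 cells (beta-lactamase reporter under hypoxia response element) were plated at 2,000 cells/well in medium with 0.5% dialyzed FBS, rested 5 hrs, then given compounds in DMSO for 17 hrs at 37C, 5% CO2. Reporter induction was read with CCF4-AM FRET substrate.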

[9] = qHTS assay to identify small molecule agonists of H2AX - cell viability counter screen (AID 1224847; calls by dose curve; further: top concentration of the series differs between compounds; nearly all actives have a fitted effect of over 30% in size)
Procedure, shortened: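 Compounds tested at 15 concentrations were incubated 3 hr at 37C with wild-type CHO-K1 cells; cellular ATP-based luminescence (CellTiter-Glo) indicated viability.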

[10] = qHTS RealTime-Glo MT Cell Viability Assay in HepG2 cells - 24 hour (AID 1224867); further: nearly all actives have a fitted effect of over 50% in size
Procedure, shortened: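 Compound treatment began 5 h after plating HepG2 cells (600/well) with NanoLuc luciferase and prosubstrate. Plates stayed at 37 C for 40 h; luminescence was captured at six time points, 0 h through 40 h.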

[11] = A CellTox Green Cytotoxicity Assay to monitor cytotoxicity in HEK293 cells - 0 hour (AID 1224869); further: nearly all actives have a fitted effect of over 50% in size
Procedure, shortened: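 HEK293 cells premixed with CellTox Green dye were seeded at 600 cells/well and left 5 h at 37 C/5% CO2 before pin transfer of 23 nL compound in DMSO. Fluorescence from dye bound to dead-cell DNA was read during 40 h treatment.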

[12] = qHTS assay to identify small molecule antagonists of the estrogen related receptor signaling pathway with the pleiotropic PPARgamma coactivator (PGC) from Tox21 10K library - cell viability counter screen (AID 1224840; active means well fitted cell-killing curve with a large enough effect in the repeat runs, not every such curve was filed as active; further: nearly all actives have a fitted effect of over 40% in size; further: potency means the concentration at half of the fitted maximal effect)
Procedure, shortened: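 PGC/ERR cells were seeded at 2,000 cells/well and left 6 hours at 37 C/5% CO2 before pin-tool addition of compounds in DMSO. After 17.5 hours at 37 C, CellTiter-Fluor was added and fluorescence read 30 minutes later.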

[13] = target: Thyrotropin receptor (Homo sapiens) (UniProt P16473); assay: qHTS assay to identify small molecule agonists of the thyroid stimulating hormone receptor (TSHR) signaling pathway (AID 1224843; calls by dose curve; further: nearly all actives have a fitted effect of over 45% in size; further: potency means the concentration at half of the fitted maximal effect)
Procedure, shortened: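 Steps: seed 800 TSHR-HEK293 cells per well; add test compound and hold 30 min at ambient temperature; dispense cAMP-d2 then anti-cAMP cryptate; incubate 1 h at ambient; measure fluorescence intensity.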

[14] = qHTS RealTime-Glo MT Cell Viability Assay in HEK293 cells - 32 hour (AID 1224868); further: top concentration of the series differs between compounds; nearly all actives have a fitted effect of over 50% in size
Procedure, shortened: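 Quantitative high-throughput screen of the Tox21 10K library in HEK293: cells and RealTime-Glo reagents plated together, compound added at 5 h, luminescence monitored through 40 h at 37 C.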

[15] = target: Nuclear receptor subfamily 1 group I member 3 (Homo sapiens) (UniProt Q14994); assay: qHTS assay to identify small molecule agonists of the constitutive androstane receptor (CAR) signaling pathway (AID 1224839); further: nearly all actives have a fitted effect of over 15% in size; further: potency means the concentration at half of the fitted maximal effect;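 on activation: HepG2 cells stably carrying human CAR and a CYP2B6 luciferase reporter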
Procedure, shortened: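 Compounds tested at 15 concentrations on HepG2 cells stably harbouring hCAR and CYP2B6-2.2kb reporter constructs, co-treated with PK11195 (0.75 uM final), 24 h at 37 C; luminescent reporter signal quantified.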

[16] = qHTS assay to identify small molecule antagonists of the estrogen related receptor signaling pathway with the pleiotropic PPARgamma coactivator (PGC) from Tox21 10K library (AID 1224841; call rule not given here)
Procedure, shortened: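 PGC/ERR reporter cells were seeded at 2,000 cells/well and held 6 hours at 37 C/5% CO2 before pin-tool addition of compounds in DMSO. After 18 hours at 37 C, One-Glo was added and luminescence read after 30 minutes at room temperature.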

[17] = qHTS assay to identify small molecule antagonists of the estrogen related receptor (ERR) signaling pathway from Tox21 library (AID 1224848); further: nearly all actives have a fitted effect of over 50% in size
Procedure, shortened: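 Luminescent reporter read-out (ONE-Glo) from NTP's ERR cell line after 18 h treatment at 37 C with DMSO-dissolved Tox21 compounds; cells pre-plated 6 h beforehand at 2,000 per well.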

[18] = qHTS assay to identify small molecule agonists of the estrogen related receptor (ERR) signaling pathway from Tox21 library (AID 1224849; calls by dose curve; further: nearly all actives have a fitted effect of over 15% in size); conditions: ERR reporter cell line, ONE-Glo luciferase, 18 h; at 92.4 µM (top of the series) unless noted
Procedure, shortened: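 ERR reporter cell line (NTP) seeded, rested 6 h at 37 C/5% CO2, then pinned with Tox21 compounds in DMSO. After 18 h at 37 C, ONE-Glo luciferase luminescence was read following 30 min at room temperature.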

[19] = qHTS RealTime-Glo MT Cell Viability Assay in HepG2 cells - 40 hour (AID 1224870); further: nearly all actives have a fitted effect of over 50% in size
Procedure, shortened: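 HepG2 cells (600/well) mixed with RealTime-Glo MT reagent, settled 5 h at 37 C/5% CO2 before compound addition. Nonlytic NanoLuc luminescence from viable-cell prosubstrate reduction read repeatedly during 40 h treatment at 37 C.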

[20] = qHTS assay to identify small molecule agonists of the estrogen related receptor signaling pathway with the pleiotropic PPARgamma coactivator (PGC) from Tox21 10K library (AID 1224842); further: nearly all actives have a fitted effect of over 15% in size
Procedure, shortened: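 PGC/ERR reporter cell line, 2,000 cells per well, incubated 6 h at 37 C before 23 nL compound in DMSO was added. After 18 h at 37 C, One-Glo luminescence read following 30 min at room temperature.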
On the % scale 0 is the no-effect control and ±100 the full control effect.

Sequence of Thyrotropin receptor (Homo sapiens) (P16473 whole entry, looked up): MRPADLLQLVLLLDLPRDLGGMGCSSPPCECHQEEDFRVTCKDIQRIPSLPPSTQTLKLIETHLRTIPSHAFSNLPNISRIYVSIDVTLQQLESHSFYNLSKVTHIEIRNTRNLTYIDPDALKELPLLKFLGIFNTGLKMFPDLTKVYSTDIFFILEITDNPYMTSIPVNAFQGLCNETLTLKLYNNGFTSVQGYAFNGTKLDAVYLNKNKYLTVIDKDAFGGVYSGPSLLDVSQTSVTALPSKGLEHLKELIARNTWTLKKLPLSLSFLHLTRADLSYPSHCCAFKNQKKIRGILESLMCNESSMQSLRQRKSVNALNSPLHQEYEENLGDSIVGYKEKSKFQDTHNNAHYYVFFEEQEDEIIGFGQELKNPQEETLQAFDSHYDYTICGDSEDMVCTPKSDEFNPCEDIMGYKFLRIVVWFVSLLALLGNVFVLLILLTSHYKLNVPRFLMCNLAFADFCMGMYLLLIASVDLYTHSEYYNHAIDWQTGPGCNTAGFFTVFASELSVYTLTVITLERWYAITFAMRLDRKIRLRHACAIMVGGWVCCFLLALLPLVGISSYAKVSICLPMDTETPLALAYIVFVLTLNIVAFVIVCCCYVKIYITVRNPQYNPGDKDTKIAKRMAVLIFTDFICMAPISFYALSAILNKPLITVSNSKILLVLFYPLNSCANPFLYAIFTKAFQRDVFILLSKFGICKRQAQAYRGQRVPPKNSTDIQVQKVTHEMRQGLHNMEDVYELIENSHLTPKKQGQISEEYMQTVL
Sequence of Luciferin 4-monooxygenase (Photinus pyralis) (P08659 whole entry, looked up): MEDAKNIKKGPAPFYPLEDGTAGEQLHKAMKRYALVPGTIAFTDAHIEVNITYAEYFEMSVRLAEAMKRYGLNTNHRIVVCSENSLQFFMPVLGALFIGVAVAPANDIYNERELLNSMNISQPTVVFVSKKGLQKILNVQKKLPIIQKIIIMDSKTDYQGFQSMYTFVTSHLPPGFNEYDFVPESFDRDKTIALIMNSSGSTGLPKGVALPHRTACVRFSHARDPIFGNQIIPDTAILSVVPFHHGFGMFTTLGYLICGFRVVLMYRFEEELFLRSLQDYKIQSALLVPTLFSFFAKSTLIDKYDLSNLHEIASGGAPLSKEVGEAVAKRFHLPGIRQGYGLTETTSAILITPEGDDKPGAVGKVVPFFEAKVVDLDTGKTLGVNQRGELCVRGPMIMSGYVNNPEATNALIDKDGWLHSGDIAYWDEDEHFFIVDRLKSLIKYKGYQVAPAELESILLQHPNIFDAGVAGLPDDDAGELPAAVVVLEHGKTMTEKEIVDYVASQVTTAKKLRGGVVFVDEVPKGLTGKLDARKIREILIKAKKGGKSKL
Sequence of Nuclear receptor subfamily 1 group I member 3 (Homo sapiens) (Q14994 whole entry, looked up): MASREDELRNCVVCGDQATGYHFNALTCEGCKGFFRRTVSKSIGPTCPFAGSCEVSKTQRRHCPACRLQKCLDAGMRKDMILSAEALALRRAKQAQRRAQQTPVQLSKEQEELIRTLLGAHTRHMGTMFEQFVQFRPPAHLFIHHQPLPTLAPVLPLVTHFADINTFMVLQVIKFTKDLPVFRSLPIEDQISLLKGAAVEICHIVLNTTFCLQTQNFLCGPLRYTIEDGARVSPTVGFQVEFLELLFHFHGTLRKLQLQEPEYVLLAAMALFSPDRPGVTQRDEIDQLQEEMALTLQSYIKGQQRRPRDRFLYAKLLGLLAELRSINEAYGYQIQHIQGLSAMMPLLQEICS

CN(N=O)c1ccc([N+](=O)[O-])cc1
inactive: Potency [1] | Potency [2] | Potency [3] | Potency [4] | Potency [5] | Potency [6] | Potency [7] | outcome [8] | Potency [9] | Potency [10] | Potency [11]

ClCc1ccccc1
inactive: Potency [1] | Potency [2] | Potency [3] | Potency [4] | Potency [5] | Potency [12] | Potency [13] | Potency [7] | outcome [8] | Potency [9] | Potency [10] | Potency [14] | Potency [11]

COCCOCCO
inactive: Potency [1] | Potency [2] | Potency [3] | Potency [4] | Potency [15] | Potency [16] | Potency [17] | Potency [14] | Potency [11] | Potency [19]
active: activity change, positive = activation [18] 18.2%

CC(C)(OO)c1ccccc1
active: Potency [13] 34.4 µM
inactive: Potency [1] | Potency [2] | Potency [3] | Potency [4] | Potency [15] | Potency [12] | Potency [16] | Potency [20] | Potency [6] | outcome [8] | Potency [9] | Potency [17] | activity change, positive = activation [18] 4.39% | Potency [10] | Potency [11] | Potency [19]

COC(N)=O
inactive: Potency [1] | Potency [2] | Potency [3] | Potency [4] | Potency [15] | Potency [7] | outcome [8] | Potency [9] | Potency [10] | Potency [11]

Sc1ccccc1Cl
inactive: Potency [1] | Potency [2] | Potency [3] | Potency [4] | Potency [15] | Potency [12] | Potency [16] | Potency [13] | Potency [7] | outcome [8] | Potency [9] | Potency [17] | activity change, positive = activation [18] 1.99% [at 42.5 µM] | Potency [10] | Potency [14] | Potency [11] | Potency [19]

CC(C)(C)c1cc([N+](=O)[O-])cc([N+](=O)[O-])c1O
active: Potency [1] 15.3 µM | Potency [2] 70.8 µM | Potency [3] 13.6 µM | Potency [4] 15.3 µM | Potency [12] 15.3 µM
inactive: Potency [15] | Potency [13] | Potency [7] | outcome [8] | Potency [9] | Potency [10] | Potency [11]

CC/C(=N\OC/C=C/Cl)C1=C(O)CC(C2CCOCC2)CC1=O (centres undefined)
inactive: Potency [1] | Potency [2] | Potency [3] | Potency [4] | Potency [5] | Potency [12] | Potency [16] | Potency [13] | Potency [6] | Potency [7] | outcome [8] | Potency [9] | activity change, positive = activation [18] 0.742% | Potency [14] | Potency [11] | Potency [19]

C=CC(=O)OCCCCO
inactive: Potency [1] | Potency [2] | Potency [3] | Potency [4] | Potency [5] | Potency [12] | Potency [16] | Potency [20] | Potency [13] | Potency [6] | Potency [9] | Potency [14] | Potency [11] | Potency [19]
active: activity change, positive = activation [18] 68.3%

CCC(Br)(CC)C(=O)NC(N)=O
inactive: Potency [1] | Potency [2] | Potency [3] | Potency [4] | Potency [5] | Potency [12] | Potency [13] | Potency [6] | Potency [7] | outcome [8] | Potency [9] | Potency [10] | Potency [14] | Potency [11] | Potency [19]

ClCCCCBr
inactive: Potency [1] | Potency [2] | Potency [3] | Potency [4] | Potency [5] | Potency [12] | Potency [6] | Potency [7] | outcome [8] | Potency [9] | Potency [14] | Potency [11]

ClP(Cl)(Cl)(Cl)Cl
active: Potency [2] 31.9 µM
inactive: Potency [1] | Potency [3] | Potency [4] | Potency [5] | Potency [12] | Potency [13] | Potency [6] | outcome [8] | Potency [9] | Potency [17] | activity change, positive = activation [18] 0.0891% | Potency [11]

CC(C)(Cl)[N+](=O)[O-]
inactive: Potency [1] | Potency [2] | Potency [3] | Potency [4] | Potency [15] | Potency [12] | Potency [13] | Potency [6] | Potency [7] | outcome [8] | Potency [9] | activity change, positive = activation [18] -29.2% | Potency [10] | Potency [14] | Potency [11] | Potency [19]

CC(C)=CCOc1c2occc2cc2ccc(=O)oc12
inactive: Potency [1] | Potency [2] | Potency [3] | Potency [4] | Potency [5] | Potency [16] | Potency [13] | Potency [7] | outcome [8] | Potency [9] | Potency [17] | activity change, positive = activation [18] -9.71% [at 42.5 µM] | Potency [14] | Potency [11] | Potency [19]

CCCN(CCCl)c1c([N+](=O)[O-])cc(C(F)(F)F)cc1[N+](=O)[O-]
inactive: Potency [1] | Potency [2] | Potency [3] | Potency [4] | Potency [5] | Potency [12] | Potency [16] | Potency [20] | Potency [6] | Potency [7] | outcome [8] | activity change, positive = activation [18] -4.52% | Potency [10] | Potency [11] | Potency [19]
active: Potency [13] 1.93 µM

C/C=C/C=O
inactive: Potency [1] | Potency [2] | Potency [3] | Potency [4] | Potency [5] | Potency [12] | Potency [7] | outcome [8] | Potency [9] | Potency [10] | Potency [14] | Potency [11] | Potency [19]

CCOc1ccc(C(C)(C)COCc2cccc(Oc3ccccc3)c2)cc1
inactive: Potency [1] | Potency [2] | Potency [3] | Potency [4] | Potency [6] | Potency [7] | outcome [8] | Potency [9] | Potency [10] | Potency [14] | Potency [11] | Potency [19]
active: Potency [15] 6.11 µM

CCOP(=S)(Oc1ccc([N+](=O)[O-])cc1)c1ccccc1 (centres undefined)
active: activity change, positive = activation [18] 24.4%
inactive: Potency [1] | Potency [2] | Potency [3] | Potency [4] | Potency [5] | Potency [12] | Potency [16] | Potency [6] | Potency [7] | outcome [8] | Potency [10] | Potency [14] | Potency [11]
